The source of these data is PubChem BioAssay.

Structures are written as SMILES. Values without a mark were called inactive.

A short description of the experiment: growth modulation of vineyard yeast isolate – strain RM11-1a, OD600, basal, 24 h, primary screen (AID 1177).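 Further: cultures grown under basal conditions with no added stressor; test concentration not given here.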 The note with it: S. cerevisiae RM11-1a growth, OD600, 24 h; higher = more signal, called active from +8 up or from −8 down.
For the molecule `CCOC(=O)C[C@H]1[C@H](OC(=O)Cc2ccc3c(c2)OCO3)[C@@H](NC(=O)c2ccc(-c3ccccc3)cc2)c2cc(OCCCO)ccc2N1C(=O)Cc1ccc(OC)cc1`, the z-score was -1.82. The same measure for `C=CCNC(=O)[C@H]1[C@@H]2C(=O)O[C@@H](c3ccccc3)[C@@H](c3ccccc3)N2[C@@H](c2ccc(O)cc2)[C@]12C(=O)N(C(=O)OCCOC)c1ccc(C#CCNC(N)=O)cc12`: 1.14; for `NCCCCCNC(=O)[C@@H]1C[C@@H]2C(=O)NCC(=O)N2[C@@H]1c1ccc(O)cc1`: 0.225; for `C[N+](C)(C)CCCC[C@@H]1NC(=O)[C@@H]2C[C@H](C(=O)NCCCCCN)[C@H](c3cccc(OCCO)c3)N2C1=O`: 0.527. Take `COc1cc(CO)cc(I)c1O[C@H]1C=C(C(=O)NCCO)C[C@@H](N(CCN2CCOCC2)C(=O)C2CCOC2)[C@@H]1O` (stereo not given in full): the z-score is 0.0222. Under `[N-]=[N+]=NCc1ccccc1[C@@H]1OC(c2ccc(OCCCO)cc2)=N[C@]1(Cc1ccccc1N=[N+]=[N-])C(=O)N1CCOCC1` stands 0.602; under `O=C1NCC(=O)N2[C@@H]1C[C@@H](C(=O)O)[C@H]2c1cccc(OCCO)c1`, 0.569; under `COc1ccc([Si](C)(C)[C@H]2[C@H](CCO)O[C@@]3(C(=O)N(Cc4ccc(N5C(=O)COc6ccccc65)cc4)c4ccccc43)[C@@H]2C)cc1`, 3.3. The same measure for `O=C1c2ccccc2[C@@]2(Cc3ccccc3N(CCN3CCOCC3)C2=O)[C@H](c2ccc(CO)cc2)N1Cc1ccccc1`: 0.167; for `COc1ccc([Si](C)(C)[C@@H]2[C@@H](CC(=O)N3Cc4ccccc4C[C@H]3CO)O[C@]3(C(=O)N(C)c4c(Br)cc(C)cc43)[C@H]2C)cc1`: 1.7; for `CCOC(=O)C[C@H]1[C@H](OC(=O)Cc2ccc3c(c2)OCO3)[C@@H](NC(=O)c2ccc3ccccc3c2)c2cc(OCCCO)ccc2N1C(=O)c1ccccc1`: 0.738. In the case of `CN1C(=O)C2C=CC(C(O)c3ccccc3)N(Nc3ccccc3)C2C1=O` (stereo not given), the z-score is 0.166. `CC(C)c1ccc(NN2C(C(O)C(c3ccccc3)c3ccccc3)C=CC3C(=O)N(c4ccccc4)C(=O)C32)cc1` (stereo not given): the z-score was 1.17. Under `C=C(CCCC)C(=O)CC[C@H](OC(=O)c1cccnc1)c1ccccc1OCCO` stands -1.61. The same measure for `CC(C)[C@@H](CO)NC(=O)[C@H]1[C@@H](c2ccccc2)N(c2ccccc2)O[C@@H]1C`: 1.2; for `CCOC(=O)[C@H]1CC=C2CC1C(=O)N1CCC[C@@H]1[C@@H]2O[Si](C)(C)C(C)(C)C` (stereo not given in full): -0.335. `O=C(O)[C@@]1(CCS(=O)(=O)c2ccccc2)COC(c2ccc(OCCCO)cc2)=N1`: the z-score was -0.197. The same measure for `CCOC(=O)[C@H]1C/C=C/C[C@H](C(=O)OCC)C(=O)O[C@H]2[C@@H](OC)O[C@H](CO)[C@@H](OC(=O)Nc3ccc(C#N)cc3)[C@@H]2OC1=O`: -0.166. Under `COCCOC(=O)N1C(=O)[C@@]2(c3cc(C#CC4=CCCCC4)ccc31)[C@H](C(=O)N1CCc3cc(OC)c(OC)cc3C1)[C@H]1C(=O)O[C@H](c3ccccc3)[C@H](c3ccccc3)N1[C@@H]2c1ccc(OCCO)cc1` stands 1.38; under `C#CCN(CC=C(C)C)[C@H](CO)c1ccccc1`, -0.0386; under `COc1ccc(C(O)C2C=CC3C(=O)N(c4ccccc4)C(=O)C3N2Nc2ccccc2F)cc1OCc1ccccc1` (stereo not given), -0.0242. Under `COc1ccc(C(=O)Nc2ccc(CN3C(=O)[C@@]4(O[C@@H](CC(=O)N5CCC[C@H]5CO)[C@H]([Si](C)(C)c5ccc(OC)cc5)[C@H]4C)c4ccccc43)cc2)cc1` stands 0.515; under `CCOC(=O)C=Cc1cc([N+](=O)[O-])ccc1O`, 0.11. In the case of `CCOc1cc(C(O)C2C=CC3C(=O)N(c4ccccc4)C(=O)C3N2Nc2ccccc2)ccc1O` (stereo not given), the z-score was 1.16. As for `CCOC(=O)C[C@H]1[C@H](OC(=O)c2cc3ccccc3oc2=O)[C@@H](NC(=O)Cc2ccc(OC)cc2)c2cc(OCCCO)ccc2N1C(=O)c1ccccc1`, the z-score is 0.0296. The same measure for `O=C(NCc1ccc(F)cc1)[C@H]1C[C@H]2C(=O)N[C@@H](Cc3ccccc3)C(=O)N2[C@H]1c1ccc(O)cc1`: 1.23.

For the molecule `O=C(c1ccccc1)N1Cc2ccccc2[C@@H]2OC(c3ccc(OCCCO)cc3)=N[C@]2(Cc2ccccc2)C1=O`, the z-score was 0.843. Under `COc1ccc(C(=O)Nc2ccc(CN3C(=O)[C@@]4(O[C@@H](CCO)[C@H]([Si](C)(C)c5ccc(OC)cc5)[C@H]4C)c4ccccc43)cc2)cc1` stands 3.08; under `COc1ccc([Si](C)(C)[C@H]2[C@H](CCn3cc([C@H](O)c4ccccc4)nn3)O[C@@]3(C(=O)N(Cc4cccc(N5CCOC5=O)c4)c4ccccc43)[C@@H]2C)cc1`, 1.18; under `CCCC=C(CCC)[C@@H](NS(=O)(=O)c1cccs1)c1ccc(C(=O)OC)cc1`, 1.59.

Regarding `O=C(NCc1ccccc1)[C@@]1(Cc2ccccc2)N=C(c2ccc(OCCCO)cc2)O[C@H]1c1ccccc1`, the z-score is 1.7.

`COC(=O)c1c(CC[C@@H](CO)NC(=O)N[C@@H](C)Cn2cc(C3(O)CCCCC3)nn2)oc(C(C)=O)c1C(=O)OC`: the z-score is -0.314.

On to `O=C1O[C@H](c2ccccc2)[C@H](c2ccccc2)N2[C@H]1[C@@H](C(=O)O)[C@]1(C(=O)Nc3ccc(C#CCCO)cc31)[C@H]2c1ccc(O)cc1`, for which the z-score was 0.0737.

As to `CC(C)C[C@H]1NC(=O)[C@@]23C(=O)N[C@@H](Cc4ccccc4)C2[C@H](C)[C@@]2(C)O[C@H]2C3/C=C/C/C=C\CNC(=O)[C@H](Cc2ccccc2)NC1=O` (stereo not given in full), the z-score was 1.66. Under `COc1ccc(C#Cc2ccc3c(c2)[C@]2(C(=O)N3)[C@H](c3ccccc3OCCO)N3[C@H](c4ccccc4)[C@H](c4ccccc4)OC(=O)[C@H]3[C@@H]2C(=O)O)cc1` stands 3.13.
